# Several values for one entry are separate records, joined by “and”; a condition that tells them apart may be missing. Equal values may be shown once. Results filed as inconclusive are left out. A call without a number means that no potency is given here. A structure can be active in one record and inactive in another. Activity calls are given as the source filed them. Unless noted, calls follow the shape of the dose curve; as a rule, active = well fitted curve in the direction sought with a large enough effect in the repeat runs; inconclusive = weak or mixed curves; inactive = no such curve, though single readings can be large; an effect the other way counts as inactive or inconclusive.
# Assays:
# [1] = qHTS assay to identify aromatase inhibitors - cell viability counter screen (AID 743084);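 also: cells stimulated with testosterone during compound exposure; nearly all actives have a fitted effect of over 55% in size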; also: potency is read from the fitted curve at half-maximal effect
# [2] = biological target: Aryl hydrocarbon receptor (Homo sapiens) (UniProt P35869); experiment: qHTS assay to identify small molecule that activate the aryl hydrocarbon receptor (AhR) signaling pathway (AID 743085); also: nearly all actives have a fitted effect of over 15% in size; also: potency is read from the fitted curve at half-maximal effect;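 as to activation: HG2L7.5c1 human HepG2 liver cells with stably integrated DRE-driven firefly reporter; series mostly up to about 70 µM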
# Sequence of Aryl hydrocarbon receptor (Homo sapiens) (P35869 whole entry, looked up): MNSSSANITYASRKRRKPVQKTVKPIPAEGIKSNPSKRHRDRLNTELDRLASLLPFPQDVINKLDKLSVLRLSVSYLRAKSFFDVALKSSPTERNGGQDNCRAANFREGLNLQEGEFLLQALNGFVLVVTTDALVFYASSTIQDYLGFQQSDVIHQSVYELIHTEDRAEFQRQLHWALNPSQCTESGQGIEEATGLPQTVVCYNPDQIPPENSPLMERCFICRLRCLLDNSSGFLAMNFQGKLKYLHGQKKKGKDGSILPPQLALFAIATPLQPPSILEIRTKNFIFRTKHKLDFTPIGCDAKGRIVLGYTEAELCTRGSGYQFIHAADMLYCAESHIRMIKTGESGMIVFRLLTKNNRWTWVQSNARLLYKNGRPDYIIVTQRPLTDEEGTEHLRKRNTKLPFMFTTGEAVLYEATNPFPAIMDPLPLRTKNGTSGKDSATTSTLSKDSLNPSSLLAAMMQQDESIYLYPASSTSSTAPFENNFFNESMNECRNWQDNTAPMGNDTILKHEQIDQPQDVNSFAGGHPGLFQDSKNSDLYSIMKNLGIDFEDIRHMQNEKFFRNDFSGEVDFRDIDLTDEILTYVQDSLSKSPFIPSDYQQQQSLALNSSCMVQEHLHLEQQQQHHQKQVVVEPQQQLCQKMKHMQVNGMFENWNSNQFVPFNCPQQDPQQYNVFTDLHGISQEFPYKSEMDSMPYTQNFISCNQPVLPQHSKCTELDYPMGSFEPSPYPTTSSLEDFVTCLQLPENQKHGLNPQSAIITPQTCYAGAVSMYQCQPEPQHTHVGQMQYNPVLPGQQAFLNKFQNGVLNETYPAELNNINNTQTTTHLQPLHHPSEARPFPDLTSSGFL
# Procedure, shortened: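 Reporter assay in engineered HepG2 line HG2L7.5c1, whose plasmid carries twenty dioxin responsive elements upstream of firefly luciferase. Treatment lasted 24 h at 37C; ONE-Glo luminescence gauged induction.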
# [3] = qHTS assay to identify small molecule that activate the aryl hydrocarbon receptor (AhR) signaling pathway - cell viability counter screen (AID 743086);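 also: HepG2 liver cells carrying the AhR DRE luciferase reporter; series mostly up to about 70 µM; nearly all actives have a fitted effect of over 45% in size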
# Procedure, shortened: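 HepG2-AhR-luc (HG2L7.5c1) cells, 4000/well, were preincubated 5 h at 37C, exposed to compound in qHTS format for 24 hr at 37C, then given CellTiter-Fluor for 30 min; viability was read as fluorescence in the reporter wells.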
# [4] = biological target: Peroxisome proliferator-activated receptor gamma (Homo sapiens) (UniProt P37231); experiment: qHTS assay to identify small molecule agonists of the peroxisome proliferator-activated receptor gamma (PPARg) signaling pathway (AID 743094; active = well fitted activation curve with a large enough effect in the signal ratio in the repeat runs, not every such curve was filed as active; the % refers to the signal ratio)
# Sequence of Peroxisome proliferator-activated receptor gamma (Homo sapiens) (P37231 whole entry, looked up): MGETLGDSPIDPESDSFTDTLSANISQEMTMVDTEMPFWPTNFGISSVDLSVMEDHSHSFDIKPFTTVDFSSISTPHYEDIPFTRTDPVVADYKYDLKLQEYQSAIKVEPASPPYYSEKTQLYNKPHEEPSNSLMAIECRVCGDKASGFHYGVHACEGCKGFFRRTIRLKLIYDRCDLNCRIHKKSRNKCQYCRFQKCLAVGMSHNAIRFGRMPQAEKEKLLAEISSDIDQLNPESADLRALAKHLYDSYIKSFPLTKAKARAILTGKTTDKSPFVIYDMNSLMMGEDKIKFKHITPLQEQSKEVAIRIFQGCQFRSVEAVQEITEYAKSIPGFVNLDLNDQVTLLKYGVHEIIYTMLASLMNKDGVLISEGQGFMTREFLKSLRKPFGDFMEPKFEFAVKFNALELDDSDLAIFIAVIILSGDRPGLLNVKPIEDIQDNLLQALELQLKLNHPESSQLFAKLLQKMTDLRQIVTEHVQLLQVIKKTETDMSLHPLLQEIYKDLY
# Procedure, shortened: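 Cells from the PPARg UAS-bla HEK293H line are plated and incubated 5 h at 37C. Compounds in DMSO are pinned in and left 17 h at 37C. LiveBLAzer B/G substrate is then added for 1 h at room temperature before fluorescence is measured.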
# [5] = biological target: Peroxisome proliferator-activated receptor gamma (Homo sapiens) (UniProt P37231); experiment: qHTS assay to identify small molecule antagonists of the peroxisome proliferator-activated receptor gamma (PPARg) signaling pathway (AID 743191; calls by dose curve; also: nearly all actives have a fitted effect of over 30% in size; also: potency is read from the fitted curve at half-maximal effect)
# Procedure, shortened: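 GeneBLAzer PPARg UAS-bla HEK293H cells carrying a UAS-driven beta-lactamase reporter were plated at 3000 cells/well, preincubated 5 h at 37C, then given compound for 17 h at 37C; LiveBLAzer B/G FRET substrate was read after 1 h at room temperature.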
# [6] = qHTS assay to identify small molecule antagonists of the peroxisome proliferator-activated receptor gamma (PPARg) signaling pathway - cell viability counter screen (AID 743194); also: nearly all actives have a fitted effect of over 55% in size
# Procedure, shortened: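 PPARg-UAS-bla HEK293H cells were plated, rested 5 h at 37 C, then treated with compounds plus rosiglitazone (50 nM final) for 17 h at 37 C; viability was then read by CellTiter-Glo luminescence after 30 min at room temperature.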
# [7] = qHTS assay for small molecule agonists of the antioxidant response element (ARE) signaling pathway - cell viability counter screen (AID 743203; calls by dose curve; also: nearly all actives have a fitted effect of over 55% in size)
# Procedure, shortened: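 Cytotoxicity was tested in parallel with the ARE reporter screen. ARE-bla HepG2 cells were exposed to compounds for 16 hrs, and viability was taken from CellTiter-Glo luminescence.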
# [8] = qHTS assay for small molecule activators of the heat shock response signaling pathway - cell viability counter screen (AID 743209); also: nearly all actives have a fitted effect of over 50% in size
# Procedure, shortened: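 Cytotoxicity counter screen run in parallel with the HSE beta-lactamase reporter, using the same wells. HeLa HSE-bla cells received compound for 5 h at 37 C; ATP-based CellTiter-Glo luminescence was measured after 30 min at room temperature.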
# [9] = qHTS assay for small molecule activators of the heat shock response signaling pathway (AID 743210; active = well fitted activation curve with a large enough effect in the signal ratio in the repeat runs, with a control signal flat, not every such curve was filed as active; the % refers to the signal ratio; also: series mostly up to about 63 µM)
# Procedure, shortened: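 Heat shock element–beta-lactamase HeLa reporter cells; qHTS with compounds for 5 h at 37 C; detection by FRET substrate fluorescence after 2.5 h at RT.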
# [10] = qHTS assay to identify small molecule agonists of the peroxisome proliferator-activated receptor delta (PPARd) signaling pathway - cell viability counter screen (AID 743211); also: nearly all actives have a fitted effect of over 55% in size; also: potency is read from the fitted curve at half-maximal effect
# Procedure, shortened: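 Multiplexed format: after the 2 h room-temperature LiveBLAzer B/G FRET step, CellTiter-Glo was added to the same wells. Luminescence after 30 min gave cell viability; compound exposure was 17 h at 37C.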
# [11] = biological target: Peroxisome proliferator-activated receptor delta (Homo sapiens) (UniProt Q03181); experiment: qHTS assay to identify small molecule agonists of the peroxisome proliferator-activated receptor delta (PPARd) signaling pathway (AID 743212; calls by dose curve)
# Sequence of Peroxisome proliferator-activated receptor delta (Homo sapiens) (Q03181 whole entry, looked up): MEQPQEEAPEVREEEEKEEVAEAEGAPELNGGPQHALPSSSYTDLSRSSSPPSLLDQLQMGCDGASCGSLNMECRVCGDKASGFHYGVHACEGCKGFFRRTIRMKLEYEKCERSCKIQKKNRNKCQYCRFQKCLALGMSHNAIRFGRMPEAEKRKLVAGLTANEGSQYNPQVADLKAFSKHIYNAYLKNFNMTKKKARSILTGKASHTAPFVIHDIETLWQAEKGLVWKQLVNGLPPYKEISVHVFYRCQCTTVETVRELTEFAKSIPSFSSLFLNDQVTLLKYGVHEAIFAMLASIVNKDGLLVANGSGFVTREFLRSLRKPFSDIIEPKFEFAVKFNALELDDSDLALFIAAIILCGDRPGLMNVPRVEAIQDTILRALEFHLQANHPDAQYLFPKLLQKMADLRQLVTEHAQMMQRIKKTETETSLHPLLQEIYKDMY
# Procedure, shortened: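 Beta-lactamase reporter read by fluorescence (LiveBLAzer B/G FRET, 2 h, room temperature). Test agents, in DMSO, incubated at 37 C with PPARd-bla HEK293H cells.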
# [12] = qHTS assay to identify small molecule antagonists of the peroxisome proliferator-activated receptor delta (PPARd) signaling pathway - cell viability counter screen (AID 743213); also: nearly all actives have a fitted effect of over 50% in size
# Procedure, shortened: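 Cytotoxicity counter screen: CellTiter-Glo luminescence read 30 min after addition, in the same wells as the reporter assay. There, PPARd UAS-bla HEK293H cells (3000/well) were treated 17 h at 37 C with compound and 300 nM L165041.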
# [13] = biological target: Peroxisome proliferator-activated receptor delta (Homo sapiens) (UniProt Q03181); experiment: qHTS assay to identify small molecule antagonists of the peroxisome proliferator-activated receptor delta (PPARd) signaling pathway (AID 743215; active = well fitted inhibition curve with a large enough effect in the signal ratio in the repeat runs, not every such curve was filed as active; the % refers to the signal ratio;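 also: cells stimulated with agonist L165041 at 300 nM final during compound exposure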; also: potency is read from the fitted curve at half-maximal effect)
# Procedure, shortened: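 Cells: HEK293H with a UAS-driven beta-lactamase reporter responsive to PPARd. Compounds were co-added with L165041 (300 nM, final) and incubated 17 h at 37 C before a 2 h room-temperature FRET substrate step and fluorescence reading.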
# [14] = qHTS assay to identify small molecule agonists of the farnesoid-X-receptor (FXR) signaling pathway - cell viability counter screen (AID 743218); also: nearly all actives have a fitted effect of over 45% in size
# Procedure, shortened: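 Cells were seeded, left 5 h at 37 C and 5% CO2, then dosed with compound in DMSO for 16 h. After the beta-lactamase FRET read, CellTiter-Glo was added and luminescence measured 30 min later.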
# [15] = biological target: Bile acid receptor (Homo sapiens) (UniProt Q96RI1); experiment: qHTS assay to identify small molecule agonists of the farnesoid-X-receptor (FXR) signaling pathway (AID 743220; active = well fitted activation curve with a large enough effect in the signal ratio in the repeat runs, not every such curve was filed as active; the % refers to the signal ratio)
# Sequence of Bile acid receptor (Homo sapiens) (Q96RI1 whole entry, looked up): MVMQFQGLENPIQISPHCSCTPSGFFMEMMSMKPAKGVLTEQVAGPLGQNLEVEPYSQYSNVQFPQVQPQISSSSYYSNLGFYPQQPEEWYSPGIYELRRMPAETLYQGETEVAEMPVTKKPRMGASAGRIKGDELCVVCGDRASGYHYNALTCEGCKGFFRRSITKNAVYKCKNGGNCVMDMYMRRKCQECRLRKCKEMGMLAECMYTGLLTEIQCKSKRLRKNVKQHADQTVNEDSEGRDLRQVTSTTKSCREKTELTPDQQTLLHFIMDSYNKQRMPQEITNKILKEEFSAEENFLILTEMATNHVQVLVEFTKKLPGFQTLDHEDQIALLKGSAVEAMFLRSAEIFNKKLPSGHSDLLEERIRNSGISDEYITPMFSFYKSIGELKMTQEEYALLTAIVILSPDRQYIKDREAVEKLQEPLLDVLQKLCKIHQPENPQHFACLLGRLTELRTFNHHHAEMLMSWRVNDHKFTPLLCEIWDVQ
# Procedure, shortened: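 FXR-UAS-bla HEK 293T cells carrying a UAS-driven beta-lactamase reporter were plated for 5 h at 37C/5% CO2, then exposed to DMSO-dissolved Tox21 10K compounds for 16 h at 37C. A LiveBLAzer B/G FRET substrate was loaded for 2 h at room temperature before fluorescence reading.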
# [16] = qHTS assay to identify small molecule antagonists of the farnesoid-X-receptor (FXR) signaling pathway - cell viability counter screen (AID 743221; active = well fitted cell-killing curve with a large enough effect in the repeat runs, not every such curve was filed as active; also: nearly all actives have a fitted effect of over 50% in size)
# Procedure, shortened: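 CellTiter-Glo, 30 min RT, luminescence; same wells as the LiveBLAzer FRET read. Cells: FXR-UAS-bla HEK 293T. Treatment: compound with chenodeoxycholic acid 50 uM final, 16 h at 37 C.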
# [17] = biological target: Vitamin D3 receptor (Homo sapiens) (UniProt P11473); experiment: qHTS assay to identify small molecule agonists of the vitamin D receptor (VDR) signaling pathway (AID 743222; calls by dose curve)
# Sequence of Vitamin D3 receptor (Homo sapiens) (P11473 whole entry, looked up): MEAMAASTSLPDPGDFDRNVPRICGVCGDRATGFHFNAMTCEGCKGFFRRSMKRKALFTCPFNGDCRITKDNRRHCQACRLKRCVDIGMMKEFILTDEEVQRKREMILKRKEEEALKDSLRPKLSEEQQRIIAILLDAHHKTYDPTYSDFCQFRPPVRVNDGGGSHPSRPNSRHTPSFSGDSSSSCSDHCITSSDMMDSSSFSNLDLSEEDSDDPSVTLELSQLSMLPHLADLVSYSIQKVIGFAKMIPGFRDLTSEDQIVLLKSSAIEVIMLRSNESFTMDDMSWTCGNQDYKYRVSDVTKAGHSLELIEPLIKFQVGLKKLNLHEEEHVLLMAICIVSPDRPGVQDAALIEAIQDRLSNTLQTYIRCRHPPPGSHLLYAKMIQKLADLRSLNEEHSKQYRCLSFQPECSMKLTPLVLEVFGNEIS
# Procedure, shortened: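 Cells carrying a VDR-driven beta-lactamase reporter are seeded at 2,000 per well and rested 4 h. Compounds in DMSO are added for 16 h at 37C, and FRET substrate fluorescence is measured after 2 h at room temperature.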
# [18] = biological target: Vitamin D3 receptor (Homo sapiens) (UniProt P11473); experiment: qHTS assay to identify small molecule antagonists of the vitamin D receptor (VDR) signaling pathway (AID 743223; active = well fitted inhibition curve with a large enough effect in the signal ratio in the repeat runs, not every such curve was filed as active; the % refers to the signal ratio)
# Procedure, shortened: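 After VDR-bla cells are plated and left 4 h at 37C, DMSO-dissolved compounds and 3 nM (final) calcitriol agonist are added. Incubation continues 16 h at 37C; FRET beta-lactamase substrate then develops 2 h at room temperature.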
# [19] = qHTS assay for small molecule agonists of the antioxidant response element (ARE) signaling pathway (AID 743202; active = well fitted activation curve with a large enough effect in the signal ratio in the repeat runs, not every such curve was filed as active; the % refers to the signal ratio)
# Procedure, shortened: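 Following a 16 h, 37 C exposure of reporter HepG2 cells (ARE-driven beta-lactamase, 2,000 cells/well) to compounds, FRET substrate was applied for 2 h at room temperature and fluorescence intensity recorded.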
# [20] = biological target: Bile acid receptor (Homo sapiens) (UniProt Q96RI1); experiment: qHTS assay to identify small molecule antagonists of the farnesoid-X-receptor (FXR) signaling pathway (AID 743217; active = well fitted inhibition curve with a large enough effect in the signal ratio in the repeat runs, not every such curve was filed as active; the % refers to the signal ratio)
# Procedure, shortened: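 Cells carrying a UAS-driven beta-lactamase reporter (GeneBLAzer FXR-UAS-bla HEK 293T) were plated and rested 5 h at 37 °C. Compounds in DMSO were added alongside chenodeoxycholic acid agonist at 50 uM final and left 16 h at 37 °C before FRET substrate readout.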
SMILES,Potency [1],Potency [2],Potency [3],outcome [4],Potency [5],outcome [6],Potency [7],outcome [8],outcome [9],Potency [10],outcome [11],Potency [12],Potency [13],Potency [14],outcome [15],Potency [16],outcome [17],outcome [18],Potency [19],outcome [20]
CCO[Si](CCC1CCC2OC2C1)(OCC)OCC (stereo unspecified),inactive,inactive,inactive,inactive,inactive,inactive,inactive,inactive,inactive,inactive,inactive,inactive,inactive,inactive,inactive,inactive,inactive,inactive,–,–
CCCCNC(=O)NCCCC,inactive,inactive,inactive,inactive,inactive,inactive,inactive,inactive,inactive,inactive,inactive,inactive,inactive,inactive,–,inactive,inactive,inactive,–,–
CC[N+](C)(C)c1cccc(O)c1,inactive,inactive,inactive,inactive,inactive,–,inactive,inactive,inactive,inactive,inactive,inactive,inactive,inactive,inactive,inactive,–,–,inactive,–
CC(C)(O)C(=O)c1ccccc1,inactive,inactive,inactive,inactive,inactive,inactive,inactive,inactive,inactive,inactive,inactive,–,–,inactive,inactive,inactive,inactive,–,–,inactive
CCc1ccc(O)c(OC)c1,inactive,inactive,inactive,inactive,inactive,inactive,inactive,inactive,inactive,inactive,–,inactive,inactive,inactive,inactive,inactive,–,–,–,inactive
COC(=O)c1c(Cl)c(Cl)c(C(=O)OC)c(Cl)c1Cl,inactive,inactive and 48.6 µM (active),inactive,inactive,inactive,inactive,inactive,inactive,inactive,inactive,inactive,inactive,inactive,inactive,inactive,inactive,inactive,–,–,–
CC(C)(C)NCCNC(C)(C)C,inactive,inactive,inactive,inactive,inactive,–,inactive,inactive,inactive,inactive,inactive,inactive,inactive,inactive,inactive,inactive,inactive,–,inactive,inactive
CCCCC(CC)COC(=O)c1ccccc1O (stereo unspecified),inactive,inactive,inactive,inactive,inactive,inactive,inactive,–,inactive,inactive,inactive,inactive,inactive,inactive,–,inactive,inactive,inactive,–,–
FC1(F)C(F)(F)C(F)(F)C2(F)C(F)(F)C(F)(F)C(F)(F)C(F)(F)C2(F)C1(F)F (stereo unspecified),inactive,inactive,inactive,inactive,inactive,inactive,–,inactive,inactive,inactive,inactive,inactive,inactive,inactive,inactive,inactive,inactive,–,–,inactive
CC(=O)CC(C)(C)C1CCCCC1,inactive,inactive,inactive,inactive,inactive,–,inactive,inactive,inactive,inactive,inactive,inactive,inactive,inactive,–,–,–,–,inactive,–
CCCC(=O)O[C@]1(C(=O)CO)CC[C@H]2[C@@H]3CCC4=CC(=O)CC[C@]4(C)[C@H]3[C@@H](O)C[C@@]21C,inactive,inactive,inactive,inactive,inactive,inactive,inactive,inactive,inactive,inactive,inactive,–,inactive,inactive,–,inactive,inactive,–,–,–
CC(=O)N(CC(O)CO)c1c(I)c(C(=O)NCCO)c(I)c(C(=O)NCC(O)CO)c1I (stereo unspecified),inactive,inactive,inactive,inactive,inactive,inactive,inactive,inactive,inactive,inactive,inactive,inactive,inactive,inactive,inactive,inactive,inactive,inactive,–,–
CCCCCCCCCCCCCCCCC,inactive,inactive,inactive,inactive,inactive,inactive,–,inactive,inactive,inactive,inactive,–,inactive,inactive,inactive,inactive,inactive,inactive,–,–
CC(C)(CC(=O)O)C(=O)O,inactive,inactive,inactive,inactive,inactive,inactive,inactive,inactive,inactive,inactive,inactive,inactive,inactive,inactive,–,inactive,inactive,inactive,–,–
CC(C)(C)c1ccc(O)c(O)c1,54.5 µM (active),70.9 µM (active) and 34.4 µM (active),inactive,inactive,18 µM (active),inactive,–,inactive,–,25.4 µM (active),–,–,50.7 µM (active),inactive,–,inactive,inactive,–,–,–
N=C(N)c1ccccc1,inactive,inactive,inactive,inactive,inactive,inactive,inactive,inactive,inactive,inactive,inactive,inactive,inactive,–,–,inactive,inactive,–,–,–
CCOC(C)(C)C,inactive,inactive,inactive,inactive,inactive,inactive,inactive,inactive,inactive,inactive,inactive,–,inactive,inactive,inactive,inactive,inactive,inactive,–,inactive
